# Experimental data taken from PubChem BioAssay (NCI).
# The panel holds about 79,000 compounds, 15% with a hit somewhere; the sample as a whole holds those more often. Unmarked numbers belong to inactive results. The source made the active and inactive calls. Rule as the data show it: active = growth inhibition above about 70%; inactive = the rest.
# How the values were obtained:
# [1] = NCI Yeast Anticancer Drug Screen. Data for the rad50 strain (AID 155);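 also: 0% = growth of vehicle-only cultures of the same strain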; details: S. cerevisiae rad50 strain growth inhibition; at 50.0 µM; stronger effect = higher value
# How it was run: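 Vehicle-treated cultures provide the reference for the growth inhibition reported for compound-exposed, repair-deficient yeast.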
# [2] = NCI Yeast Anticancer Drug Screen. Data for the mec2-1 strain (AID 157); details: S. cerevisiae mec2-1 strain, at 50.0 µM, stronger effect = higher value
# How it was run: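 Strain: mec2-1 (DNA repair/cell cycle alteration). Compound exposure, then growth measured; inhibition expressed relative to vehicle.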
# [3] = NCI Yeast Anticancer Drug Screen. Data for the sgs1 mgt1 strain (AID 161);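 also: 0% = growth of cultures given vehicle only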; details: S. cerevisiae sgs1 mgt1 strain, at 50.0 µM, stronger effect = higher value
# How it was run: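 Test agents were incubated with a DNA-repair-mutant yeast strain. Growth was then read and compared against vehicle-treated controls.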
# [4] = NCI Yeast Anticancer Drug Screen. Data for the cln2 rad14 strain (AID 165);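 also: 0% = growth equal to vehicle treated cultures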; details: S. cerevisiae cln2 rad14 strain, at 50.0 µM, stronger effect = higher value
# How it was run: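 Compounds are applied to the cln2 rad14 yeast strain, and growth is then compared with that of vehicle-treated cultures to give inhibition.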
# [5] = NCI Yeast Anticancer Drug Screen. Data for the bub3 strain (AID 167); details: S. cerevisiae bub3 mutant strain, at 50.0 µM, stronger effect = higher value
# How it was run: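 Mutant yeast screening strain plus compound; vehicle-treated cultures serve as the 0% inhibition reference.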
# [6] = NCI Yeast Anticancer Drug Screen. Data for the mlh1 rad18 strain (AID 175); details: S. cerevisiae mlh1 rad18 strain growth inhibition; at 50.0 µM; stronger effect = higher value
# How it was run: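 Read-out is yeast growth inhibition, calculated against vehicle-only controls. The compound was applied to a strain engineered with DNA damage repair alterations.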
SMILES,growth inhibition [1],growth inhibition [2],growth inhibition [3],growth inhibition [4],growth inhibition [5],growth inhibition [6]
O=C1N(c2ccccc2)C2(O)C(=O)c3ccccc3C2(O)N1c1ccccc1 (configuration not stated),-10%,-2.15%,15.6%,16.5%,3.1%,-4.5%
CC(C)(C)CC(CC(C)(C)C)C(=O)O,28.9%,-1.2%,-3.5%,1.85%,4.05%,21.3%
NC(=O)c1nc(N)nc(N)c1[N+](=O)[O-],-10.8%,-15.1%,-16.1%,-18.8%,-21.9%,-18.9%
COC(=O)c1nc2c(N)nc(-c3ccccc3)nc2nc1N,8.9%,-7.4%,23.1%,11.3%,-16.6%,-1.95%
O=C(NNC(=O)c1cccc2ccccc12)c1cccc(Cl)c1,3.5%,-41.5%,-6.9%,4.05%,-4.05%,-13.9%
CC(c1ccccc1)C1OCC(CCCCO)O1 (configuration not stated),-7.9%,-20.2%,-10.7%,0.55%,-15.1%,-20.1%
CCOC(=O)C1CNCCC1=O (configuration not stated),-5.25%,-20.9%,-4.15%,-1.4%,-11.2%,-8.95%
COC(=O)C(C(=O)C(=O)Nc1ccc(C(F)(F)F)cc1[N+](=O)[O-])c1csc(-n2nc(-c3ccccc3)cc2-c2ccccc2)n1 (configuration not stated),19.9%,18.6%,42.5%,-13.2%,23.4%,1.6%
CC(O)c1ccccc1Br (configuration not stated),-9.65%,-15.1%,-16.2%,-13.4%,-36.5%,-21%
COc1ccc(/C=C/c2nc(=S)[nH][nH]2)cc1OC,-18.1%,-21.5%,12.7%,12.3%,25.1%,-3.1%
CP1(=O)CC(=O)CCCCC(=O)C1,2.25%,-1.6%,-1.2%,-25.8%,42.7%,19.6%
CCc1c(C)[nH]c(C2=NCCC2)c1C,-10.6%,-9.6%,-17.8%,-1.6%,-13.4%,-25.1%
CC1CCCC(C(O)(C(=O)O)C2CCCCC2)C1 (configuration not stated),23.2%,12.6%,22.4%,13.1%,13.1%,26.6%
C=CCNC(=S)/N=C/C(C(=O)Nc1ccccc1OC)=C(\C)O,-17.4%,-19.2%,-27.3%,-9.85%,-34.5%,-16.3%
COC(CC1(OC)OC(=O)C=C1N)OC (configuration not stated),-7.05%,20.1%,-12.7%,-28.3%,16.8%,-3.05%
COc1ccc(C2OCCCO2)cc1,13.5%,-19.1%,-6.45%,-34.4%,-27.4%,4.45%
CCC(=O)OC1=CC(=O)c2ccccc2C1=O,11.6%,12.4%,4.7%,8.6%,-15.5%,12.6%
COc1ccc(-c2c([O-])oc(-c3ccccc3)[n+]2C)cc1,17.8%,-18.4%,-6.2%,7.3%,3.1%,-4.1%
CCCCSc1ccc2n(C)c(-c3ccc(/C=N\NC(=O)c4ccc(C(=O)N/N=C\c5ccc(-c6c[n+]7cc(SCCCC)ccc7n6C)cc5)cc4)cc3)c[n+]2c1,-15.8%,-14.7%,-17.9%,-8.45%,-7.1%,-1.65%
O=C1OC(C2OC(=O)C(=O)C2C(=O)c2ccccc2Cl)C(C(=O)c2ccccc2Cl)C1=O (configuration not stated),58.4%,23.9%,49.5%,19.1%,7.15%,53.5%
CCSC1OC(C(O)CO)C(O)C1NC(=O)C(F)(F)F (configuration not stated),5.65%,6.05%,1.5%,1.1%,32%,12.8%

SMILES,growth inhibition [1],growth inhibition [2],growth inhibition [3],growth inhibition [4],growth inhibition [5],growth inhibition [6]
CC(=O)Nc1cc2ccccc2c(Br)n1,-14.9%,6.55%,-4.65%,-13.1%,-9.95%,-6.15%
N#CCCn1nc(SCc2ccccc2)c(=O)[nH]c1=O,-2.6%,0.3%,7.65%,6.3%,-1.65%,7.85%
NC1=C(O)C(=O)C(c2ccccc2O)O1 (configuration not stated),-34.6%,-32.6%,-19.1%,-21.6%,-18.6%,-10.9%
CCOC(=O)OC1CCCCC1c1ccccc1 (configuration not stated),13.7%,-12.9%,-7.15%,-14.9%,-20.1%,-16.2%
C=C[C@@]1(C)CC2CC[C@]3(C)C(C)=CC(=O)CC3[C@]2(C)CC1O (some centres not stated),6.9%,3.3%,22.7%,-20.3%,13%,10.4%
Cc1ccc(N=Nc2ccc(N)cc2C)c(S(N)(=O)=O)c1,40.3%,4.05%,51.3%,5.05%,61.8%,49%
CC(C)(C)C(=O)O[C@H]1C=C[C@@H](O)[C@@H]2[C@H]1[C@@H]1C=C[C@H]2C1,28.1%,41.6%,66.8%,11.6%,55.9%,53.5%
COC(C)CCOC(=O)c1ccccc1 (configuration not stated),-33%,-17.6%,-14.2%,-29.7%,-29.9%,-31.2%
Nc1nc(-c2ccccc2)cc(-c2cc(Cl)ccc2O)n1,13.9%,-0.55%,-3.1%,20.5%,6.4%,6.55%
Cc1ccc2nc(CC(=O)c3ccc4ccccc4c3)c(=O)[nH]c2c1,6.4%,9.65%,9.2%,13.3%,3.15%,22.1%
CCCCCCCCN1N=C(C)CCC1=O,-7.55%,-9.2%,-0.45%,-23.7%,-25.7%,-8.55%
NC(C(=O)O)C1C=CCCC1 (configuration not stated),-25.4%,-3.4%,-30.8%,-57.3%,-27.2%,6.85%
C[N+]1(CCC(/C=C/c2ccc([N+](=O)[O-])cc2)=N\O)CCOCC1,17.3%,-0.9%,14.8%,-6.55%,1.05%,46.5%
F[Si](c1ccccc1)(c1ccccc1)c1cccc2ccccc12,98.7% (active),98.6% (active),99.2% (active),98.8% (active),98.5% (active),98.8% (active)
COC(=O)c1ccc(NC(C)=O)c([N+](=O)[O-])c1,3.35%,-7.7%,-11.4%,-21.9%,-26.1%,16.4%
Cc1ccc(C2CC(c3ccc([N+](=O)[O-])cc3)=Nc3ccccc3S2)cc1 (configuration not stated),6.4%,-1.75%,15.1%,14.7%,20.5%,8.6%
NCOC(=O)Cc1ccc(Br)cc1,14.8%,6.65%,-0.35%,-2.55%,4.15%,18.6%
CCCCC(CCCC)NCC(C)OC(=O)c1ccc(N)cc1 (configuration not stated),20.6%,-2.35%,0.5%,-26.8%,-6%,16.3%
CC(=O)Nc1nc(C)c(S(=O)(=O)Cl)s1,27.5%,10.4%,33%,23.2%,14.8%,19.6%
Cc1nn(C(=O)CC(=O)Nc2ccccc2Cl)c(C)c1N=Nc1ccccc1F,-13.7%,4%,-27.6%,21.9%,2.7%,-14.6%
O=C(O)CCN1CCCS(=O)(=O)C1=O,11.8%,8%,-0.35%,9%,-0.85%,-5.3%
